# NPC1 promoter act = activators of NPC1 promoter. Potency, µM (series often up to 9.22 µM), without a hit: top-dose activation, usual class: activators. Huh7 NPC1 promoter luciferase reporter, 24 h. AID 485313. 2.4% of 320,000 active; note: % of control where 0% means no effect; nearly all actives have a fitted effect of over 60% in size
#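 Huh7 cells stably carrying NPC1 promoter–luciferase, plated in Opti-MEM with 10% FBS for 2 h, were exposed to compound in DMSO for 24 h at 37 °C; luciferase reagent was added for 10 min and luminescence read.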
# Luc counter = counter-screen: inhibitors of Kinase-Glo firefly luciferase. Q27757. Kinase-Glo luciferase, ATP luminescence, 8 min. Potency, µM (doses to about 38.3 µM), for the others: top-dose activity change, negative = inhibition, most hits filed as inhibitors. 0.28% of 200,000 active; note: % is set by controls: 0 for no effect and ±100 for the full control effect; nearly all actives have a fitted effect of over 60% in size
#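 Light output from Kinase-Glo luciferase with luciferin and 10 uM ATP in 50 mM imidazole pH 7.2, KCl, MgCl2, Tween 20, BSA; compound pin-delivered, 8-min ambient incubation, then luminescence read.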
# SMN2 splice enh = enhancers of SMN2 splice variant expression; AID 1458; Potency, µM (series often up to 46.1 µM), for inactives: at the top dose activity change, positive = activation, usual class: activators; 2.8% of 210,000 active; HEK293 SMN2-luciferase splicing reporter, luminescence, 30-36 h; note: % of control where 0% means no effect; nearly all actives have a fitted effect of over 55% in size
#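 HEK293 cells carry an SMN2 […]–luciferase reporter in which exon 7 inclusion puts luciferase in frame. Cells were plated 10-12 h before compound addition, then incubated 30-36 h at 37C. ONE-Glo luminescence was read; sodium butyrate at 4.5 mM final served as control.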
# Rab9 promoter act = activates the Rab9 promoter | 2.8% of 320,000 active | Huh7 Rab9 promoter-luciferase reporter, luminescence, 24 h | Potency, µM (doses to about 9.22 µM), for inactives: at the top dose activation, negative = inhibition, usual class: activators | AID 485297; note: % of control where 0% means no effect; nearly all actives have a fitted effect of over 60% in size
#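 Huh7 reporter line, Rab9 promoter upstream of luciferase. Compound exposure 24 h at 37 °C in reduced-serum medium with 10% FBS. Read-out: luminescence.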
# ELG1 genotox = genotoxicity induction in ELG1-luciferase HEK293T cells | HEK293T ELG1-luciferase reporter, luminescence, 16 h | Potency, µM (series often up to 46 µM), without a hit: top-dose activity change, positive = activation, most hits filed as activators | 1.3% of 330,000 active; note: % of control where 0% means no effect; nearly all actives have a fitted effect of over 60% in size
#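 HEK293T cells expressing luciferase-tagged ELG1 were exposed to compound or DMSO vehicle for 16 hr at 37 °C and 5% CO2. Luciferase activity was then measured with ONE-Glo after 30 min at room temperature.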
# FLuc counter = counter-screen for miR-21 project: firefly luciferase inhibitors or activators; 6.9% of 360,000 active; Potency, µM (series often up to 57.5 µM), inactives show at the top dose activity change, negative = inhibition, hits mostly inhibitors; purified FLuc, Km substrates, luminescence inhibition;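 note: plate controls were vehicle for no effect and reference inhibitor for full effect; nearly all actives have a fitted effect of over 55% in size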
# Target sequence (P08659 whole entry, looked up): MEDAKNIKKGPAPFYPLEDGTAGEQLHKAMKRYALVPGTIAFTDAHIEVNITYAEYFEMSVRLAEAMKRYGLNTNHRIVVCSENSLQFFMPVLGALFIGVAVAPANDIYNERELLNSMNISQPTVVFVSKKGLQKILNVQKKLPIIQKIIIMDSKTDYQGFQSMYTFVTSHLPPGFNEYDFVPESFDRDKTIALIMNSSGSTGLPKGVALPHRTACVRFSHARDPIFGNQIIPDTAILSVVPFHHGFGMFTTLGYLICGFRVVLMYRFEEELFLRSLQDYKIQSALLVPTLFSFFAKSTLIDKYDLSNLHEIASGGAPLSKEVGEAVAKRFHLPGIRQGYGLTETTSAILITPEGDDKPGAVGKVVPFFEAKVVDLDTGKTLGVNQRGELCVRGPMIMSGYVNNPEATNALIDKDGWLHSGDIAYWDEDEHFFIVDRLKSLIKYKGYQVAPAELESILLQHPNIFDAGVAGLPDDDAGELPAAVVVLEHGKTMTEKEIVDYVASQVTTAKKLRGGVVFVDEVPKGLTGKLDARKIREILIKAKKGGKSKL
#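 Purified P. pyralis luciferase (10nM final) with 10uM D-luciferin and 10uM ATP (Km levels) in 50mM Tris acetate pH 7.5, 10mM Mg acetate, 0.01% Tween-20, 0.05% BSA; qHTS 6-point titration, ~60 µM downward; luminescence read.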
# The depositor's hits bear a star; ? = inconclusive; / = not tested or not shown; [ ] = remark or other dose. Rows were chosen to be rich in hits. Some 7.3% of all compounds tested hit in one or more screens of this group. Calls come from the whole dose curve; as a rule, active = well fitted curve in the direction sought with a large enough effect; inconclusive = small, poorly fitted or top-dose-only effect, or another doubt; inactive = no such curve, though single readings can be large; an effect the other way counts as inactive or inconclusive. Potency is the fitted concentration of half-maximal effect.
SMILES,NPC1 promoter act,Luc counter,SMN2 splice enh,Rab9 promoter act,ELG1 genotox,FLuc counter
Cc1ccc(SCc2nc(-c3ccncc3)no2)cc1,0.0%,0.4%,-14.1%,2.6%,-0.1%,4.2%[2.3 µM]
Fc1ccc(-c2nc(-c3cccs3)no2)cc1,2µM*,/,/,1.78µM*,?,1.35µM*
Fc1ccc(-c2ncc3ccccn23)cc1,-0.1%,-5.1%,/,-0.2%,7.2%,-14.7%
Oc1cc(NCc2cccnc2)ccc1-c1nc2ccccc2o1,1.41µM*,-0.9%,11.2µM*,?,?,7.57µM*
CSc1ccccc1C(=O)NC1CCCCCC1,-2.0%,-3.1%,20.1%,1.7%,0.4%,-0.3%
Cc1ccccc1NC(=O)c1cc2ccccn2n1,3.55µM*,/,/,1.41µM*,?,3.38µM*
Nc1nnc(-c2cc3ccccc3oc2=O)s1,?,-9.3%,17.8µM*,1.58µM*,?,?
O=c1c2c(nc3cc(-c4ccccc4)[nH]n13)CCC2,2.82µM*,?,11.2µM*,?,?,6.01µM*
CC(=O)c1cccc(NC(=O)c2cc3ccccn3n2)c1,1.78µM*,-12.5%,24.1%,3.98µM*,18.4µM*,3.38µM*
O=C(NCc1ccncc1)C(=O)Nc1nccs1,2.8%,/,/,-4.1%,-1.0%,6.4%
COc1cccc(NC(=S)NN=C2CCCCCC2)c1,3.55µM*,-2.0%,14.1µM*,3.16µM*,?,8.49µM*
Cc1ccc(N2C(=O)Cc3ccccc3C2=O)cc1,-3.8%,/,/,-4.7%,5.0%,-0.8%
Cc1nc(-c2ccccc2)sc1C(=O)CSc1ccc(Cl)cc1,0.6%,0.6%,3.3%,4.0%,0.8%,-11.6%
Cn1nnc2c(NCc3ccc(Cl)cc3)ncnc21,/,/,/,/,/,-1.1%
Cc1ccc(-c2onc3ccc(C4OCCO4)cc23)cc1,26.6%,-1.5%,-1.2%,?,9.9%,7.57µM*
COc1ccc(-c2cc(C(=O)Nc3c(Cl)cccc3Cl)no2)cc1OC,/,/,-33.7%,/,/,?
O=C(Nc1ccc2c3c(cccc13)CC2)c1ccco1,20.5%,/,/,16.7%,?,16.9µM*
COc1cccc(/C=N/N2CCOCC2)c1O,29.9%,/,/,?,?,6.75µM*
CC(C)(C)c1ccc(C(=O)Nc2cccc(S(=O)(=O)NC3=NCCC3)c2)cc1,2.51µM*,/,/,?,2.7%,0.135µM*
CCOC(=O)Cc1cc(=O)n2[nH]c(-c3ccccc3)cc2n1,1.3%,2.1%,21.9%,12.4%,5.3%,?
COc1cccc(-c2nc(-c3ccc(NC(=O)c4cccnc4)cc3)no2)c1,?,1.3%,-10.8%,29.6%,12.6%,?
COc1ccc(CCC(=O)NCc2nc3cccnc3n2Cc2ccc(C)cc2)cc1,/,/,/,/,/,-2.6%
O=C(Nc1ccc(Oc2ccccc2)cc1)C1CCN(S(=O)(=O)c2ccccc2)CC1,/,/,-48.2%,/,/,-3.1%
CCC(C)NC(=O)c1cnn(-c2ccc(Cl)cc2)c1C1CCN(C(=O)OC(C)(C)C)CC1 (configuration not stated),/,/,/,/,/,4.0%
O=C(O/N=C/C1=C(Cl)c2ccccc2CC1)c1ccc(F)cc1,-2.6%,-9.0%,2.5%,-4.7%,-3.8%,6.75µM*
SMILES,NPC1 promoter act,Luc counter,SMN2 splice enh,Rab9 promoter act,ELG1 genotox,FLuc counter
O=c1cc(-c2ccc(O)cc2)oc2cc(O)cc(O)c12,?,-5.4%,22.4µM*,19.7%[46.1 µM],/,/
Cc1cc(C(=O)COC(=O)C2CCN(C(=O)c3ccc(Cl)cc3)CC2)c(C)n1CC1CCCO1 (configuration not stated),-3.8%,0.8%,2.9%,8.0%,9.8%,15.1µM*
CS(=O)(=O)N1CCN(c2ccc(NC(=O)Cc3ccccc3)cc2)CC1,9.6%,20.0%,-7.6%,-0.3%,-2.1%,2.8%
COc1ccc(C)c2sc(NC(=O)C3=COCCO3)nc12,13.7%,-1.7%,?,15.1%,16.4µM*,5.36µM*
COc1cc(C(=O)OCC(=O)c2cc(C)n(CC3CCCO3)c2C)cc(OC)c1C (configuration not stated),3.3%,/,/,5.3%,3.2%,16.9µM*
Cc1c(S(=O)(=O)Nc2ccc3c(c2)OCCO3)c(=O)n(C)c(=O)n1C,6.3%,-0.8%,-27.6%,6.1%,-1.3%,-1.1%
COc1cccc(NC(=O)Nc2ccc3c(c2)CCC3)c1,2.24µM*,/,/,1.58µM*,11.5%,4.26µM*
COc1cccc([C@@H]2Oc3ccc(OC)cc3C[C@H]2OC(=O)NS(=O)(=O)c2ccc(C)cc2)c1,/,-2.6%,17.9%,/,/,/
O=C(NCCc1ccccc1)c1nc(-c2cccs2)no1,?,-0.7%,14.1µM*,5.62µM*,?,13.5µM*
O=C(Nc1ccc(F)cc1)N1CCCCCC1,13.0%,/,/,8.2%,17.5%,-18.6%
O=Cc1c(-c2ccccc2)cc2oc3ccccc3cc1-2,25.8%,/,/,3.55µM*,3.66µM*,0.757µM*
Cn1nnnc1SCCCNCc1ccccc1OCc1ccc(Cl)cc1,/,/,/,/,/,-1.8%
Cc1cccc(-c2noc(CN(C(=O)COc3ccc(C(C)C)cc3)C(C)C)n2)c1,/,/,-17.4%,/,/,-0.6%
c1ccc2c(-c3nn[nH]n3)cccc2c1,0.9%,1.3%,-5.7%,-0.8%,-0.1%,-1.4%
O=C(Nc1ccc(F)cc1)Nc1cccnc1Cl,22.8%,/,/,?,3.9%,16.9µM*
COc1ccc(-c2noc(N3CCC(C(=O)Nc4cccc(OC)c4)CC3)n2)cc1,4.3%,/,/,17.1%,-5.9%,-19.6%
Cc1nn(-c2ccccc2)c(N2CCCC2)c1/C=N/NC(=O)c1cc(-c2cccnc2)nc2ccccc12,-3.0%,2.2%,-25.9%,-10.4%,-8.8%,0.8%
O=C(NC(=S)Nc1ccc2nc[nH]c2c1)c1ccccc1,2.82µM*,/,/,3.98µM*,?,?
